The text below walks through data of PubChem BioAssay (NCI).

Common to all, as to assay: NCI-60 one-dose screen, 48 h (100 = growth as untreated, 0 = no growth, -100 = all killed)
Assay [1] relates to T-47D breast. Particulars: 10 µM unless noted.
In assay [2] the test system is BT-549 breast. Particulars: 10 µM unless noted.
Assay [3] concerns MDA-MB-435 melanoma. The conditions noted are these: 10 µM unless noted.
For assay [4], the system named is SW-620 colon. The conditions noted are these: 10 µM unless noted.
Assay [5] deals with MCF7 breast. The conditions noted are these: 10 µM unless noted.
Assay [6] deals with HCT-116 colon. The conditions noted are these: 10 µM unless noted.
Assay [7] deals with HCC-2998 colon. Particulars: 10 µM.
In assay [8] the test system is KM12 colon. Particulars: 10 µM unless noted.

Each structure is given as a SMILES string. Compounds without any hit were thinned out: in the full panel of roughly 83,000, 20% have a hit.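 Cells were grown in 96-well plates and exposed to the test compound at a single concentration for 48 hours; results are reported as percent growth, with values below 10 considered active.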 A number with no mark means an inactive call. Calls of active or inactive are those of the source.

As for `COc1ccc(CCCc2c3[n+](cc4c(OC)c(OC)ccc24)CCc2cc4c(cc2-3)OCO4)cc1`, the growth is 15.6% in assay [1]; 41.8% in assay [2]; 39.7% in assay [3]; 68.9% in assay [4]; 93.7% in assay [5]; 59.2% in assay [6]. Further, the growth in assay [7] is 74%; in assay [8], 30.8%.
With `O=C(O)c1ccc(Nc2ncc3c(n2)-c2ccc(Cl)cc2C(c2c(F)cccc2F)=NC3)cc1`, the growth in assay [1] is 47.5%; in assay [2], 57.1%; in assay [3] it was 70.7%; in assay [4] it was 35.4%; in assay [5], 49.3%; in assay [6] it was 43.6%. Besides, the values for the growth in assay [7] and in assay [8] were 78.5% and 28.3%, respectively.
Consider `O=C(Cn1ccnc1)Nc1ccc(-c2nc3ccccc3s2)cc1`, for which the growth is 51.4% in assay [1]; 65.1% in assay [2]; 81.6% in assay [3]; 99.8% in assay [4]; 61.3% in assay [5]; 68.2% in assay [6]. In addition, the growth is 94.9% in assay [7] and 84.4% in assay [8].
For `COc1ccc2c(CCCCC(c3ccccc3)c3ccccc3)c3[n+](cc2c1OC)CCc1cc2c(cc1-3)OCO2`, the growth was -49.3% (active) in assay [1]; -74.2% (active) in assay [2]; -91.8% (active) in assay [3]; -76.9% (active) in assay [4]; -40.6% (active) in assay [5]; -52.8% (active) in assay [6]. The figures for the growth in assay [7] and in assay [8] were -95.7% (active) and -71.5% (active), respectively.
Take `CC(C)(O)CC(=O)NCCn1ccc2ncnc(Nc3ccc(Oc4cccc(C(F)(F)F)c4)c(Cl)c3)c21`: the growth in assay [1] is -18.8% (active); in assay [2], 17.5%; in assay [3] it was 14.3%; in assay [4] it was 14.1%; in assay [5], 14.3%; in assay [6], 0.422% (active). Further, the growth is -27.2% (active) in assay [7] and 9.88% (active) in assay [8].
With `CCOc1cc2ncc(C#N)c(Nc3ccc(OCc4ccccn4)c(Cl)c3)c2cc1NC(=O)/C=C/CN(C)C`, the growth in assay [1] is 15.9%; in assay [2], 39.4%; in assay [3] it was -87.7% (active); in assay [4] it was -63.9% (active); in assay [5], -6.35% (active); in assay [6], -81.2% (active). Also, the growth in assay [7] was 50.8%; in assay [8] it was -60% (active).
Turning to `COc1ccc(-n2c(=O)c3ccccc3n(Cc3ccc(C(=O)NO)cc3)c2=O)cc1`, the growth is 5.48% (active) in assay [1]; 36.2% in assay [2]; -84.2% (active) in assay [3]; -27.3% (active) in assay [4]; 25.9% in assay [5]; -19.9% (active) in assay [6]. Besides, the values for the growth in assay [7] and in assay [8] were 34% and -32.9% (active), respectively.
Take `O=c1nc2c(-c3nc4ccccc4s3)n[nH]n2c2sc3c(c12)CCCC3`: the growth in assay [1] was 78.9%; in assay [2], 94.1%; in assay [3] it was 110%; in assay [4], 100%; in assay [5], 89.1%; in assay [6], 89.1%. In addition, the growth was 103% in assay [7] and 96.7% in assay [8].
With `Cc1nc(NC(=O)N2CCC[C@H]2C(N)=O)sc1-c1ccnc(C(C)(C)C(F)(F)F)c1`, the growth in assay [1] was -34.7% (active); in assay [2], 50.2%; in assay [3] it was 49.3%; in assay [4] it was 41.7%; in assay [5], 13.9%; in assay [6] it was 26.4%. Moreover, the growth was 48.6% in assay [7] and 57.6% in assay [8].
Regarding `CC1CCC(n2cnc3c(Cl)ncnc32)O1` (stereo not drawn), the growth in assay [1] is 91.1%; in assay [2] it was 89.6%; in assay [3] it was 99.6%; in assay [4], 106%; in assay [5] it was 90.1%; in assay [6], 89.3%. Also, the growth in assay [7] was 103%; in assay [8], 106%.
For the compound `COc1cccc(Nc2ncnn3ccc(CN4CC[C@@H](N)[C@H](O)C4)c23)c1`, the growth was -1.78% (active) in assay [1]; 48.3% in assay [2]; 75.6% in assay [3]; 88.4% in assay [4]; 58.8% in assay [5]; 21.9% in assay [6]. In addition, the growth in assay [7] was 77.1%; in assay [8] it was 14.1%.
In the case of `CN1CC[C@H](c2c(O)cc(O)c3c(=O)cc(-c4ccccc4Cl)oc23)[C@H](O)C1`, the growth was 0.506% (active) in assay [1]; -8.28% (active) in assay [2]; -73.3% (active) in assay [3]; 0.889% (active) in assay [4]; 4.72% (active) in assay [5]; 4.7% (active) in assay [6]. Moreover, the growth is -21.1% (active) in assay [7] and 3.91% (active) in assay [8].
On to `COc1ccc(-c2ccc3ncc4c(c3c2)n(-c2ccc(N3CCNCC3)c(C(F)(F)F)c2)c(=O)n4C)cn1`, for which the growth in assay [1] was -66.9% (active); in assay [2], -63.6% (active); in assay [3] it was -88.3% (active); in assay [4] it was -78.4% (active); in assay [5], -63% (active); in assay [6], -69.8% (active). In addition, the growth in assay [7] was -93.2% (active); in assay [8] it was -95.8% (active).
`O=C(Cc1ccccc1)Nc1nnc(NC2CCN(c3nnc(NC(=O)Cc4ccccc4)s3)CC2)s1`: the growth in assay [1] was 84%; in assay [2], 82%; in assay [3], 102%; in assay [4], 99.8%; in assay [5] it was 87.4%; in assay [6], 89.2%. Moreover, the results for the growth in assay [7] and in assay [8] were 101% and 59.2%, respectively.
Take `S=C(NCc1ccc2c(c1)OCO2)N1CCN(c2ncnc3c2oc2ccccc23)CC1`: the growth in assay [1] is 1.12% (active); in assay [2], 32.3%; in assay [3] it was 19.3%; in assay [4] it was 40.9%; in assay [5], 18.7%; in assay [6] it was 34.3%. Moreover, the growth in assay [7] is 57.4%; in assay [8], 45.2%.
`O=C1CC(c2cccc(F)c2)c2c(n[nH]c2-c2ccc(Cl)cc2)N1` (stereo not drawn): the growth in assay [1] was 55.8%; in assay [2], 92.4%; in assay [3], 99.5%; in assay [4], 114%; in assay [5] it was 96.5%; in assay [6], 74.4%. The growth was 102% in assay [7] and 91.7% in assay [8].
